{"source": "PubChem BioAssay (Tox21)", "note": "Values without a mark were called inactive. Results filed as inconclusive are left out. Activity calls are given as the source filed them. Calls follow the shape of the full dose curve. % is scaled to controls: 0 for no effect and ±100 for the full control effect."}
{"test": "qHTS assay to identify small molecule agonists of the sonic hedgehog signaling (Shh) pathway (AID 1259368);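 also: NIH/3T3-derived 3T3Gli1-Luc cells carrying a stable Gli1-driven firefly luciferase reporter; nearly all actives have a fitted effect of over 15% in size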", "conditions": "NIH/3T3 Gli1-Luc reporter, luciferase, 24 h; series mostly up to 92.4 µM; activity change: at the top concentration", "summary_of_the_method": "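Cells of a mouse NIH/3T3 clone stably expressing luciferase under the Gli1 transcriptional response element are exposed to test chemicals for 24 hr at 37 C. Pathway activation is detected as a rise in luminescence.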"}
{"smiles": "CCCCCCCCC(=O)OCC(C)OC(=O)CCCCCCCC", "note": "(configuration not stated)", "activity change": "-1.67%"}
{"smiles": "CC[C@H](NC(C)C)[C@H](O)c1ccc(O)c2[nH]c(=O)ccc12", "activity change": "0.192% [at 42.5 µM, hits give high values]"}
{"smiles": "O=C(O)c1ccncc1", "activity change": "-1.99%"}
{"smiles": "CCCCCCCCOCCCN", "activity change": "-6.16%"}
{"smiles": "COc1cc(CNC(=O)CCCC/C=C/C(C)C)ccc1O", "activity change": "-3.09%"}
{"smiles": "C[C@H]1C[C@H]2[C@@H]3CCC4=CC(=O)C=C[C@]4(C)[C@@]3(F)[C@@H](O)C[C@]2(C)[C@@]1(O)C(=O)COP(=O)(O)O", "activity change": "-4.96%"}
{"smiles": "CC(C)(C)N", "activity change": "-0.163%"}
{"smiles": "CNc1ccccc1", "activity change": "-0.196%"}
{"smiles": "C=Cc1ccc(C=C)cc1", "activity change": "-0.258%"}
{"smiles": "C/C=C1\\[C@H]2C=C(C)C[C@]1(N)c1ccc(=O)[nH]c1C2", "activity change": "0.24% [at 42.5 µM, hits give high values]"}
{"smiles": "O=C1OC(=O)C2CC=CCC12", "note": "(configuration not stated)", "activity change": "-0.498%"}
{"smiles": "CC1(C)C(=O)NC(=O)N1CO", "activity change": "0.0169%"}
{"smiles": "Nc1ccc(C(=O)Oc2ccccc2)c(O)c1", "activity change": "5.72% [at 42.5 µM, hits give high values]"}
{"smiles": "O=c1[nH]nc(-c2ccc([N+](=O)[O-])o2)o1", "activity change": "2.76%"}
{"smiles": "C/C(=C(\\CCO)SS/C(CCO)=C(\\C)N(C=O)Cc1cnc(C)nc1N)N(C=O)Cc1cnc(C)nc1N", "activity change": "0.0314% [at 42.5 µM, hits give high values]"}
{"smiles": "CC(=O)Nc1ccccc1O", "activity change": "0.289%"}
{"smiles": "CC1(COc2ccc(CC3SC(=O)NC3=O)cc2)CCCCC1", "note": "(configuration not stated)", "activity change": "1.91% [at 42.5 µM, hits give high values]"}
{"smiles": "CC(=O)c1ccc(Cl)c(Cl)c1Cl", "activity change": "-0.0144%"}
{"smiles": "CC(=O)Oc1cccc2c1C(=O)c1c(OC(C)=O)cc(C(=O)O)cc1C2=O", "activity change": "-1.08% [at 42.5 µM, hits give high values]"}
{"smiles": "CC1=C(C)C(=O)C(C(CCCCCC(=O)O)c2ccccc2)=C(C)C1=O", "note": "(configuration not stated)", "activity change": "-0.0796% [at 42.5 µM, hits give high values]"}
{"smiles": "O=C(NC1CCN(CCc2c[nH]c3ccccc23)CC1)c1ccccc1", "activity change": "-1.62% [at 42.5 µM, hits give high values]"}
{"smiles": "N#CCCCC(C#N)CCC#N", "note": "(configuration not stated)", "activity change": "-1.2%"}
{"smiles": "C(/C=C/C=C/Nc1ccccc1)=Nc1ccccc1", "activity change": "2.81%"}
{"smiles": "CCC(C)C1N=C(C)C(C)S1", "note": "(configuration not stated)", "activity change": "0.0431%"}
{"smiles": "Cc1cc(C)n(CO)n1", "activity change": "1.43%"}
{"smiles": "CCOc1ccccc1O", "activity change": "-0.0566%"}
{"smiles": "CCC1=C(C)CN(C(=O)NCCc2ccc(S(=O)(=O)NC(=O)NC3CCC(C)CC3)cc2)C1=O", "note": "(configuration not stated)", "activity change": "0.566% [at 42.5 µM, hits give high values]"}
{"smiles": "O=C1c2ccccc2C(=O)c2c1ccc(O)c2O", "activity change": "-0.4% [at 42.5 µM, hits give high values]"}
{"smiles": "CC(C)C/C=C(\\C=O)c1ccccc1", "activity change": "0.287%"}
{"smiles": "CC(C)=CCC[C@H](C)CCO", "activity change": "-1.09%"}
{"smiles": "Cc1ccc(NC=O)c(C)c1", "activity change": "-0.571%"}
{"smiles": "NC(=O)c1cc[n+](CC2=C(C(=O)[O-])N3C(=O)[C@@H](NC(=O)Cc4cccs4)[C@H]3SC2)cc1", "activity change": "-0.371% [at 42.5 µM, hits give high values]"}
{"smiles": "[O-][n+]1ccc(Cl)cc1", "activity change": "0.366%"}
{"smiles": "CCC(C(=O)O)c1ccc(N2Cc3ccccc3C2=O)cc1", "note": "(configuration not stated)", "activity change": "3.66% [at 42.5 µM, hits give high values]"}
{"test": "qHTS assay to identify small molecule antagonists of the sonic hedgehog signaling (Shh) pathway (AID 1259369); also: nearly all actives have a fitted effect of over 45% in size; also: potency is read from the fitted curve at half-maximal effect", "conditions": "NIH/3T3 Gli1-Luc reporter, Shh antagonist, luminescence 24 h; series mostly up to 92.4 µM; activity change, negative = inhibition: at the top concentration", "summary_of_the_method": "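Cells are plated and held 4hr at 37 C, compounds (DMSO) are pinned in, conditioned medium is added to stimulate the pathway, and after 24hr luciferase reagent is added for 30min before luminescence is read.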"}
{"smiles": "CCCC(=O)OCc1ccccc1", "activity change, negative = inhibition": "0%"}
{"smiles": "CC[C@H](NC(C)C)[C@H](O)c1ccc(O)c2[nH]c(=O)ccc12", "activity change, negative = inhibition": "8.44% [at 42.5 µM]"}
{"smiles": "CCCCCCCCOCCCN", "Potency": "30.6 µM (active)"}
{"smiles": "CC(C)(C)N", "activity change, negative = inhibition": "3.44%"}
{"smiles": "CNc1ccccc1", "activity change, negative = inhibition": "0%"}
{"smiles": "C=Cc1ccc(C=C)cc1", "activity change, negative = inhibition": "2.78%"}
{"smiles": "C/C=C1\\[C@H]2C=C(C)C[C@]1(N)c1ccc(=O)[nH]c1C2", "activity change, negative = inhibition": "12.5% [at 42.5 µM]"}
{"smiles": "CC1(C)C(=O)NC(=O)N1CO", "activity change, negative = inhibition": "8.76%"}
{"smiles": "Nc1ccc(C(=O)Oc2ccccc2)c(O)c1", "activity change, negative = inhibition": "38% [at 42.5 µM]"}
{"smiles": "COC(=O)/C=C/C(C)=C\\C=C\\C(C)=C\\C=C\\C=C(C)\\C=C\\C=C(C)\\C=C\\C(=O)O", "activity change, negative = inhibition": "-23.6%"}
{"smiles": "C/C(=C(\\CCO)SS/C(CCO)=C(\\C)N(C=O)Cc1cnc(C)nc1N)N(C=O)Cc1cnc(C)nc1N", "activity change, negative = inhibition": "16.2% [at 42.5 µM]"}
{"smiles": "O=[N+]([O-])c1cccc(I)c1", "activity change, negative = inhibition": "-23%"}
{"smiles": "CC(=O)Nc1ccccc1O", "activity change, negative = inhibition": "4.23%"}
{"smiles": "CC(=O)c1ccc(Cl)c(Cl)c1Cl", "activity change, negative = inhibition": "21.8%"}
{"smiles": "CC(=O)Oc1cccc2c1C(=O)c1c(OC(C)=O)cc(C(=O)O)cc1C2=O", "activity change, negative = inhibition": "-26.6% [at 42.5 µM]"}
{"smiles": "CC1=C(C)C(=O)C(C(CCCCCC(=O)O)c2ccccc2)=C(C)C1=O", "note": "(configuration not stated)", "activity change, negative = inhibition": "32.5% [at 42.5 µM]"}
{"smiles": "CO[C@@H]1COCC[C@@H]1N[C@@H]1CC[C@@](C(=O)N2CCc3ncc(C(F)(F)F)cc3C2)(C(C)C)C1", "activity change, negative = inhibition": "-5.78%"}
{"smiles": "N#CCCCC(C#N)CCC#N", "note": "(configuration not stated)", "activity change, negative = inhibition": "3.34%"}
{"smiles": "CCC(C)C1N=C(C)C(C)S1", "note": "(configuration not stated)", "activity change, negative = inhibition": "2.46%"}
{"smiles": "Cc1cc(C)n(CO)n1", "activity change, negative = inhibition": "0%"}
{"smiles": "CCOc1ccccc1O", "activity change, negative = inhibition": "1.33%"}
{"smiles": "CCC1=C(C)CN(C(=O)NCCc2ccc(S(=O)(=O)NC(=O)NC3CCC(C)CC3)cc2)C1=O", "note": "(configuration not stated)", "activity change, negative = inhibition": "29.6% [at 42.5 µM]"}
{"smiles": "O=C1c2ccccc2C(=O)c2c1ccc(O)c2O", "activity change, negative = inhibition": "22.3% [at 42.5 µM]"}
{"smiles": "CC(C)C/C=C(\\C=O)c1ccccc1", "activity change, negative = inhibition": "-7.72%"}
{"smiles": "CC(C)=CCC[C@H](C)CCO", "activity change, negative = inhibition": "-6.42%"}
{"smiles": "Cc1ccc(NC=O)c(C)c1", "activity change, negative = inhibition": "31.2%"}
{"smiles": "[O-][n+]1ccc(Cl)cc1", "activity change, negative = inhibition": "0%"}
{"smiles": "CCC(C(=O)O)c1ccc(N2Cc3ccccc3C2=O)cc1", "note": "(configuration not stated)", "activity change, negative = inhibition": "40.6% [at 42.5 µM]"}
